From PubChem BioAssay AID1508600 (Functional Genomics Laboratory (NCATS/FGL), 2020)
Hit rate of the full screen: of about 53,000 sequences, about 3,700 (7%) were called active. Shown is part of a subset that was picked to be rich in actives. Values without a mark were called inactive.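 How the source made its calls: active means gene knockdowns whose robust z-score for IL-1 alpha signal is at least 2 or at most -2, so actives lie on both sides; inactive means the rest.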

Test: Components of the Cytosolic LPS Sensing Pathway: Gene Identification via Genome-wide siRNA Screen;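 further: robust z of the log signal after scaling to non-targeting control siRNA wells of the plate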
Details: RAW264.7 macrophages, IL-1a HTRF, actives lie on both sides, screened at 100 nM (by protocol), cells primed 5 h with Pam3CSK4 first
Summary of the method: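 RAW264.7 mouse macrophages reverse-transfected with single siRNAs (100 nM final) for 48h, primed with Pam3CSK4 for 5 hours, then transfected with LipidA for 24 hour. Supernatant IL-1a read by HTRF; values normalized to negative-control median, log-transformed robust z-scores.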

Q: With GCCAUGUGAGACUCUUAUATT against Slc2a9 as the sequence, how does the z-score read?
A: 0.62

Q: With GGGAAAAAUAUCAGUUAUGTT against Khdrbs1 as the sequence, how does the z-score read?
A: 0.465

Q: With GGGAGUUAUAUUAGUCUAUTT against Rab18 as the sequence, how does the z-score read?
A: 0.436

Q: With GCCAGACAAGCCUCAUUGATT against Ncapd2 as the sequence, how does the z-score read?
A: -2.2 (active)

Q: For GGUUCUAGACAAUUACCUGTT against Clic1, which z-score is on record?
A: 2.43 (active)

Q: Which z-score does the source give for CGGUACAGGGUAAAGGACATT against Prss41 here?
A: 0.00568

Q: With GGGCAUCACUUGUAAUUAATT against Bcl10 as the sequence, how does the z-score read?
A: -2.06 (active)

Q: With CCUAUACCCUGGAAAGGCATT against Pigz as the sequence, how does the z-score read?
A: 1.59

Q: With GGAUCACCUAACGUAAUGGTT against Phlda1 as the sequence, how does the z-score read?
A: -1.31

Q: For CCAUGUAAGAUGUUAAGUATT against Abcb1a, which z-score is on record?
A: -0.265

Q: For GGCUCUUGAUACGAAUGUATT against Aadac, which z-score is on record?
A: -0.44

Q: Which z-score does the source give for GGAAGAUGAUGUUUUAGGUTT against Pde7a here?
A: 0.271

Q: With GGCCGAGUACAAACGUGGATT against Atg9a as the sequence, how does the z-score read?
A: 2.77 (active)

Q: For GGCAUGAAUACAUCACAGCTT against Vmn1r220, which z-score is on record?
A: -0.808

Q: With GCACCUAAUGAUCACAGUGTT against Nrip3 as the sequence, how does the z-score read?
A: 0.393

Q: With GGAACUGACUGCCUAUUCCTT against Gnb3 as the sequence, how does the z-score read?
A: 1.08

Q: Which z-score does the source give for GGACUGUGACAUAUUCUUUTT against Zfp54 here?
A: 2.74 (active)

Q: With GGACUUAGUACCUGAUAACTT against Rtraf as the sequence, how does the z-score read?
A: 0.838

Q: Which z-score does the source give for GCUGGUAGCAUUCUUAUCCTT against Xylt2 here?
A: 0.529

Q: With GGUUAUCAAAGCUAAGAAUTT against Ifi209 as the sequence, how does the z-score read?
A: -0.0859

Q: Which z-score does the source give for GGCAUGACAUGUAGAUGGCTT against Aldh3b3 here?
A: 2.17 (active)

Q: With GCGUGGAGAACCGUUAAUCTT against Shroom3 as the sequence, how does the z-score read?
A: 0.845

Q: For AGUCUUCACGUUUCAUUUATT against Olfr1195, which z-score is on record?
A: 0.32

Q: Which z-score does the source give for GCCCGUGUGUAAGUGCAAATT against Wfikkn2 here?
A: 2.25 (active)

Q: Which z-score does the source give for GCUGUAAACCGAAUCAAAGTT against Khdc4 here?
A: 0.0586

Q: Which z-score does the source give for GGUGAGAUGGUUCAACAUGTT against Olfr77 here?
A: 1.7

Q: Which z-score does the source give for AUGGUAUACUAUUAUGCUGTT against Mup20 here?
A: 1.62

Q: Which z-score does the source give for GCUGCUGUGACUUAGAUAATT against Cds2 here?
A: -0.668

Q: With GCAUGGUAUCAGGUACAUATT against Med9 as the sequence, how does the z-score read?
A: 2.2 (active)

Q: Which z-score does the source give for GGACUGAUAGAGGACUUCCTT against Bloc1s6 here?
A: -0.56

Q: For GGACUCCUCCCAAGACGAATT against Avil, which z-score is on record?
A: -0.118

Q: With GGAAUGUCGAAUUGAUUGUTT against Klrb1b as the sequence, how does the z-score read?
A: 0.524

Q: For GCCUCGAUCUGAUCUAGAGTT against Dbx2, which z-score is on record?
A: 0.291

Q: For CCGUGAUCCCUUUUCACCATT against 6030445D17Rik, which z-score is on record?
A: -2.26 (active)

Q: For CCUCUACAAUGUAACCAACTT against Kir3dl2, which z-score is on record?
A: -0.183

Q: Which z-score does the source give for GUUCUAUGGUAGACAUUAUTT against Gm5414 here?
A: -2.35 (active)

Q: With CGUAUGAGUGCAAUACUAATT against Pcmtd1 as the sequence, how does the z-score read?
A: 1.32

Q: With GCCUUUGAUAGUGGUGAAUTT against F11r as the sequence, how does the z-score read?
A: -3 (active)

Q: For CCCUGACCUUCAGAUUGUGTT against Olfr788, which z-score is on record?
A: 0.14

Q: Which z-score does the source give for CCAUCAUGACGGUUCCCUATT against Mrgpra5 here?
A: -1.43

Q: Which z-score does the source give for GCAUAGAGGACUACAACGATT against Optc here?
A: 0.329

Q: With GCACCUUAAUUCUUCGCCATT against Amigo2 as the sequence, how does the z-score read?
A: -0.638

Q: For GCUUUACCUCCUAUUAAUATT against Rgs9bp, which z-score is on record?
A: -0.91

Q: For AAGGUGCAGAGUUACACGUTT against H2-T10, which z-score is on record?
A: 1.17

Q: With GGCCCAACAUAUAUCAAAUTT against Adck2 as the sequence, how does the z-score read?
A: 1.38

Q: Which z-score does the source give for CCUGUUAAUGACACCCACGTT against Slc37a2 here?
A: -0.886

Q: Which z-score does the source give for CCUCUGUUAUGGUAAUUCUTT against Olfr1323 here?
A: -0.371

Q: Which z-score does the source give for GGAGAAAGCUGCUCAUGAATT against Caml here?
A: -0.477

Q: For GCUACACCGUAACAUGCUATT against Zer1, which z-score is on record?
A: 2.19 (active)

Q: For CGGCCUUCAUCUGCCUUUUTT against Olfr1222, which z-score is on record?
A: 0.475

Q: With “GGAUGAUGAAUUCACACACTT against Calr” as the sequence, how does the z-score read?
A: 3.18 (active)

Q: With GGAGCUUUCAGCUAAGACATT against Rassf4 as the sequence, how does the z-score read?
A: 0.671

Q: For GGAAAAAUUGCUUCUGACCTT against Rad51b, which z-score is on record?
A: -1.17

Q: With “GGAUGGUUACUAUCAGACUTT against Exoc3” as the sequence, how does the z-score read?
A: 0.187

Q: For GGCGAUGAAGAAGUAAUUUTT against Appl2, which z-score is on record?
A: -1.2

Q: With GGAUGUCUGGAAUGAAACATT against Slc17a4 as the sequence, how does the z-score read?
A: -3.16 (active)

Q: For GCCUGACGGCACGUAUGUATT against Acox1, which z-score is on record?
A: 0.527

Q: For GCACGAGACACUUUUCAUUTT against Dnajb5, which z-score is on record?
A: -0.0852

Q: Which z-score does the source give for GGAGUUUGUGAAUAAAUGUTT against Map2k2 here?
A: 0.177

Q: Which z-score does the source give for GGUACUCUCAUUAUCUUUCTT against Tlr8 here?
A: -0.217

Q: Which z-score does the source give for GCUCGUUCGCCUAGAAUUGTT against Mycbp here?
A: 0.529

Q: Which z-score does the source give for GGCCAAGAAACAUGCCCUATT against Pbx2 here?
A: 0.168

Q: Which z-score does the source give for GGAAAUAGUUGGUUUUGAATT against Slfn1 here?
A: -1.95

Q: For GGAUCUCUAUAGCAUCGUGTT against Col18a1, which z-score is on record?
A: 0.249

Q: With GGGUAUCAGUGCCUUCCUGTT against Acads as the sequence, how does the z-score read?
A: -1.05

Q: Which z-score does the source give for GCUAGCCAUGGUUACCCACTT against Slc39a3 here?
A: -0.818

Q: With GCCCUGUGCUUGGCAACAUTT against Ssbp3 as the sequence, how does the z-score read?
A: -2.36 (active)

Q: Which z-score does the source give for GGCAAUAAUAAAUAGCACCTT against Homer1 here?
A: 0.8

Q: For GGAUGACUGUAUCUGUACUTT against Ttc3, which z-score is on record?
A: 0.0197
